Assay results reported in ChEMBL document CHEMBL3988442, “University of Dundee, Small-Polar-MMV Screening Library” (2021).

molecular target: Shiga toxin 2 (Escherichia coli O157:H7) (UniProt P09385+P09386); assay: E. coli 0.157:H7 Shiga Toxin SOP - stx2 screening assay; assay type: functional; parameters: scale not given: direction of the effect not stated beside the values; conditions: 30 µM

Structure (SMILES) | Percent Effect
COc1ncccc1C(=O)N1CCn2c(COCC3CC3)cnc2C1C (centres undefined) | 6.35%
CNS(=O)(=O)CCCN1CCCC1c1noc(C2CC2)n1 (centres undefined) | 4.89%
CN(C(=O)c1cccc2[nH]ncc12)C1CCN(c2ccccn2)CC1 | 24.8%
Cc1cc(S(=O)(=O)N2CCc3ccc(F)cc32)cc(C(=O)O)c1C | -5.86%
CCn1ncc(Br)c1CN(C)S(=O)(=O)c1ccc(C)cc1 | -7.09%
CN(Cc1ccco1)Cc1ccccc1CNC(=O)c1ccncc1 | 12.1%
Cn1cc(CN2C[C@@H]3CN(Cc4ccoc4)CCO[C@@H]3C2)cn1 | -1.85%
CC(C)c1nc(C(=O)NCCn2ccnc2)nn1-c1cccc(F)c1 | 32.1%
Cc1cc(CN2CCN(C(=O)C(C)C)[C@@H]3CS(=O)(=O)C[C@@H]32)ccc1F | -10.2%
CCN(CC)CC1CN(CCc2ccccc2)Cc2nccn2C1 (centres undefined) | 4.72%
CN(C)C(=O)N1C[C@H]2CCC[C@@]2(COc2ccccn2)C1 | 10.3%
CCN1CCOC(CNCc2ccccc2OCc2ccccn2)C1 (centres undefined) | 23.9%
CC1c2ncc(COc3cccnc3)n2CCN1C(=O)C1=CCCC1 (centres undefined) | -30.8%
O=C(CN1CCOC(Cn2cccn2)C1)NCCc1ccc(F)cc1 (centres undefined) | 12%
CS(=O)(=O)NCC1CCCN(C(=O)COCc2ccccc2)C1 (centres undefined) | -16.5%
CN(Cc1ccco1)[C@@H]1CN(Cc2ccc(F)cc2)C[C@@H]2CCCO[C@@H]21 | 7.23%
Cc1ccc(CNC2CCN(CCc3ccncc3)CC2)s1 | -53.8%
OC(COc1ccccc1)CN1CCC(c2ccn[nH]2)CC1 (centres undefined) | -7.22%
CCc1cnc(C)nc1NCCN1CCCCCC1 | -69.6%
